From PubChem BioAssay (NCATS)
Results filed as inconclusive are left out. Calls of active or inactive are those of the source. Unless noted, calls come from the whole dose curve.

Assays:
[1] = target: Estrogen receptor (Homo sapiens) (UniProt P03372); assay: qHTS assay for small molecule agonists of estrogen receptor alpha signaling (AID 588514);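 note: 0% = vehicle only and 100% = reference agonist; nearly all actives have a fitted effect of over 70% in size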
Summary of the method: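 Cells were plated at 5000/well, incubated 4 hrs at 37 C, dosed with compound titration series, incubated 18 hrs at 37 C, loaded with CCF4 dye for 2 hrs at RT, then fluorescence was read.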

[2] = target: Glucocorticoid receptor (Homo sapiens) (UniProt P04150); assay: qHTS assay for small molecule antagonists of glucocorticoid receptor signaling (AID 588533; active = well fitted inhibition curve with a large enough effect in the signal ratio, with a control signal flat, not every such curve was filed as active; the % refers to the signal ratio; note: % is set by controls: 0 for no effect and ±100 for the full control effect)
Chain of Glucocorticoid receptor (Homo sapiens) (P04150 whole entry, looked up): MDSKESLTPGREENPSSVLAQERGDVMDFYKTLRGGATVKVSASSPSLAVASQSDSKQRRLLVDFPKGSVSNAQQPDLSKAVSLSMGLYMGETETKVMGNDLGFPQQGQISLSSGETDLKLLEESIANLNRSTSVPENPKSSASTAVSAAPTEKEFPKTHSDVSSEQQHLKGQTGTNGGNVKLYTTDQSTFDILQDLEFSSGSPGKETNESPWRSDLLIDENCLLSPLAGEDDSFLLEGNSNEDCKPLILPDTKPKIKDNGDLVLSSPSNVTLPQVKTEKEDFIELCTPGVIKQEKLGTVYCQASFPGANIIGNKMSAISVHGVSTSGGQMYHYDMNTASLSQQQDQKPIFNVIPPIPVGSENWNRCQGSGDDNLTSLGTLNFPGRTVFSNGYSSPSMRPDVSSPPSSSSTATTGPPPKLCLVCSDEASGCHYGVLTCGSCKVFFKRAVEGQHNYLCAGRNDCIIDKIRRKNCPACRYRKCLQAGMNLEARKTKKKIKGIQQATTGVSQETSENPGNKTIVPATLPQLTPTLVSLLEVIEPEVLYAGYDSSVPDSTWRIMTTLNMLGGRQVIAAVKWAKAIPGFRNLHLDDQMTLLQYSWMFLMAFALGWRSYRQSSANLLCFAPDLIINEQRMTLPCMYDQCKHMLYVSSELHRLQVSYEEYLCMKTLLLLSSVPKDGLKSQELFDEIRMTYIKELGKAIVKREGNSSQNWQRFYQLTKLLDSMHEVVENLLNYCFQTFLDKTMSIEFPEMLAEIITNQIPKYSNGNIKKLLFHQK
Summary of the method: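 Antagonist-mode qHTS: compound titrations added to GRE-bla HeLa cells, then dexamethasone 2 nM final; 18 h, 37 C. CCF4 FRET fluorescence normalized to dexamethasone and DMSO; IC50 from Hill fit.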

[3] = target: Peroxisome proliferator-activated receptor gamma (Homo sapiens) (UniProt P37231); assay: qHTS assay for small molecule agonists of peroxisome proliferator-activated receptor gamma signaling (AID 588536; active = well fitted curve in the direction sought with a large enough effect in the signal ratio, with a control signal flat, not every such curve was filed as active; the % refers to the signal ratio;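 note: 0% = DMSO basal wells and 100% = rosiglitazone at 2 µM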)
Chain of Peroxisome proliferator-activated receptor gamma (Homo sapiens) (P37231 whole entry, looked up): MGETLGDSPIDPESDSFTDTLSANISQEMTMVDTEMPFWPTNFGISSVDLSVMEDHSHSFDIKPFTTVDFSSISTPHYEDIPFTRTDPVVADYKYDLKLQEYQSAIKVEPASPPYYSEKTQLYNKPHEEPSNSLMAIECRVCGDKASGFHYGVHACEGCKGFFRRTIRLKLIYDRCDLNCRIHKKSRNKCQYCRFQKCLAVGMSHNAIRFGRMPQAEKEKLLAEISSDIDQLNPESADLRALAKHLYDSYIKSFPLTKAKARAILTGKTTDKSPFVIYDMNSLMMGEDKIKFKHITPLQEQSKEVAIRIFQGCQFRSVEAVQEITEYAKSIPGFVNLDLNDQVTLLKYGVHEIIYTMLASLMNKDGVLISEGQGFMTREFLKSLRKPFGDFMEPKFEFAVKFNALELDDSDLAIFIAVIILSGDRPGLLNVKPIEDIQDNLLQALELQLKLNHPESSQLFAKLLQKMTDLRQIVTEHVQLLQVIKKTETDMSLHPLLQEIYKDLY
Summary of the method: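 GeneBLAzer PPAR-gamma-UAS-bla HEK293 cells in 1% charcoal/dextran-treated FBS medium were treated 16 h at 37 C with compounds. Beta-lactamase activity was read by CCF4 ratio (460/530 nm). Response was normalized to 2 uM rosiglitazone (100%) and DMSO, then Hill-fitted for EC50 and efficacy.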

[4] = qHTS assay for small molecule agonists of retinoid X receptor alpha signaling (AID 588544); conditions: HEK293T RXRa-UAS-bla, beta-lactamase reporter, 18 h; 530 nm emission; note: potency is the fitted concentration of half-maximal effect;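 for activation: 0% = DMSO basal wells and 100% = reference agonist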
[5] = target: Retinoic acid receptor RXR-alpha (Homo sapiens) (UniProt P19793); assay: as above
Chain of Retinoic acid receptor RXR-alpha (Homo sapiens) (P19793 whole entry, looked up): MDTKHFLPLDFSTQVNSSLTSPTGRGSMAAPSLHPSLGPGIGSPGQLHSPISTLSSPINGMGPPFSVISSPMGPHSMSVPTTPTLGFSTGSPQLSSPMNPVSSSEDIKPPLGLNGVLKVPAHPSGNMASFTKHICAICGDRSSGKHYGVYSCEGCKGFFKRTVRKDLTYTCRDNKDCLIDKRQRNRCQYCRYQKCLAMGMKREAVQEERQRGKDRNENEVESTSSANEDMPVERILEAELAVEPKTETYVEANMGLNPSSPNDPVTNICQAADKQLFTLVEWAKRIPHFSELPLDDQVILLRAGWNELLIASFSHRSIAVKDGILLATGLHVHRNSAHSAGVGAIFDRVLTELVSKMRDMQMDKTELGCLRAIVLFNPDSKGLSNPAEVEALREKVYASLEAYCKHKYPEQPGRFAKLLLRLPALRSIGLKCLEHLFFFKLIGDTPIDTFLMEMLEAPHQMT

[6] = target: Thyroid hormone receptor beta (Homo sapiens) (UniProt P10828); assay: qHTS assay for small molecule agonists of thyroid hormone receptor beta signaling (AID 588545)
Chain of Thyroid hormone receptor beta (Homo sapiens) (P10828 whole entry, looked up): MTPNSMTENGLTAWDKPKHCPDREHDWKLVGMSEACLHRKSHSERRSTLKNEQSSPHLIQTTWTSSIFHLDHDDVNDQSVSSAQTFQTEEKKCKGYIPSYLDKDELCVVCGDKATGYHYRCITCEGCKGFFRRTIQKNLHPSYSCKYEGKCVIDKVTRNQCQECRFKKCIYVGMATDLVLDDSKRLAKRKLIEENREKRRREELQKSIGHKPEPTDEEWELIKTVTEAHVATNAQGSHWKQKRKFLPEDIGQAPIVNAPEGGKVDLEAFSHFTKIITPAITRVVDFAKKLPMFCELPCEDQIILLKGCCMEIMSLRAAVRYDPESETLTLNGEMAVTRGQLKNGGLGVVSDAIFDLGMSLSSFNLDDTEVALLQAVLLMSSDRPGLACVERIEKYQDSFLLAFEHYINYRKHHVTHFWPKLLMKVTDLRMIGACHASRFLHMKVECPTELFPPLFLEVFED
Summary of the method: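 In this cell-based screen, titrated compounds act on HEK 293 cells held in medium with 2% charcoal/dextran FBS, NEAA and pyruvate for 18 hrs at 37 C. Responses are expressed relative to T3 (10 nM) as 100% and basal DMSO as 0%.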

[7] = qHTS assay for small molecule antagonists of retinoid X receptor alpha signaling (AID 588546; active = well fitted inhibition curve with a large enough effect in the signal ratio, with a control signal flat, not every such curve was filed as active; the % refers to the signal ratio;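 note: cells stimulated with 9-cis-retinoic acid as agonist; % is set by controls: 0 for no effect and ±100 for the full control effect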); conditions: HEK293T RXRa-UAS-bla, beta-lactamase ratio, antagonist mode; measured here: W530 green channel, cytotoxicity proxy
Summary of the method: (§1)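 Beta-lactamase reporter inhibition, read as CCF4 fluorescence ratio (ex 405, em 460/530 nm) after 2 h at RT. HEK293T UAS-bla cells, 2500/well, were stimulated with 9-cis-RA at 500 or 100 nM final alongside test compound for 18 h at 37 C.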

[8] = target: Retinoic acid receptor RXR-alpha (Homo sapiens) (UniProt P19793); assay: as above; conditions: HEK293T RXRa-UAS-bla, beta-lactamase ratio, antagonist mode
Summary of the method: as §1

[9] = qHTS assay for small molecule activators of the nuclear factor-kappa B (NF-kB) signaling pathway (AID 651749; active = well fitted activation curve with a large enough effect in the signal ratio; the % refers to the signal ratio; note: series mostly up to about 77 µM; % of control where 0% means no effect); conditions: NF-kB-bla ME-180 cells, beta-lactamase FRET ratio, 16 h; activation: stronger effect = higher value
Summary of the method: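 NF-kB-bla ME-180 cells carrying a beta-lactamase reporter under an NF-kB response element, 2,000 cells/well, exposed to compound for 16 hr at 37C; FRET-based beta-lactamase fluorescence read-out of pathway activation.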

[10] = qHTS assay for environmental chemicals that activate the Aryl hydrocarbon Receptor (AhR) signaling pathway (AID 651777; active = well fitted curve in the direction sought with a large enough effect; an effect the other way counts as inactive or inconclusive; note: % of control where 0% means no effect; nearly all actives have a fitted effect of over 15% in size); conditions: 1A2-DRE human hepatoma cells, luciferase, 24 h; activation: stronger effect = higher value
Summary of the method: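 Quantitative HTS in stably transfected human liver-derived cells whose luciferase gene sits downstream of the CYP1A2 promoter and dioxin response element. After 24 hr exposure at 37 C, One-Glo luminescence was measured.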

[11] = target: Peroxisome proliferator-activated receptor alpha (Homo sapiens) (UniProt Q07869); assay: qHTS assay for small molecule agonists of the peroxisome proliferator-activated receptor alpha (PPARalpha) signaling pathway (AID 651778; active = well fitted curve in the direction sought with a large enough effect; an effect the other way counts as inactive or inconclusive; note: % of control where 0% means no effect); conditions: PathHunter PPARalpha complementation, chemiluminescence, 6 h; max response: stronger effect = higher value
Chain of Peroxisome proliferator-activated receptor alpha (Homo sapiens) (Q07869 whole entry, looked up, the tested form may be a part): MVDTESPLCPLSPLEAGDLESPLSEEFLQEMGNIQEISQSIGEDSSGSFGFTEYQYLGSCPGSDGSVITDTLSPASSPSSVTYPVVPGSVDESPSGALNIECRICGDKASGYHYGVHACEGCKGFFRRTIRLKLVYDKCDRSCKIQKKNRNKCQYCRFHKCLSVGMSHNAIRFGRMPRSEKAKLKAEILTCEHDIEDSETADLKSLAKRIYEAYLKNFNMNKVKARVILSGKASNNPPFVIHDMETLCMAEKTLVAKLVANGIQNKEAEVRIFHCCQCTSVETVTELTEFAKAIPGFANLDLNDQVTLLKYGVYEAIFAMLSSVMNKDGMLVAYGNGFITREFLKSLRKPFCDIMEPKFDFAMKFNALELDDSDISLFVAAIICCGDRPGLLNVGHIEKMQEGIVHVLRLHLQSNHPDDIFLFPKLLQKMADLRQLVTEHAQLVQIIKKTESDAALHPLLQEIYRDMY
Summary of the method: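 Enzyme-fragment complementation assay in which ligand-bound PPARalpha translocates and forms an active enzyme that generates chemiluminescence. Cells were plated overnight, exposed to compound for 6 hr at 37 C, and then given detection reagent for 60 min at room temperature.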

[12] = qHTS assay for cell viability of HEK293 cells (AID 743288; active = well fitted curve in the direction sought with a large enough effect; an effect the other way counts as inactive or inconclusive; note: % is set by controls: 0 for no effect and ±100 for the full control effect; nearly all actives have a fitted effect of over 50% in size); conditions: ATP luminescence (CellTiter-Glo), 18 h; max response: stronger effect = lower value
Summary of the method: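 Environmental chemicals tested in qHTS format against parental HEK293 cells; 18 h treatment, 37 C; read-out ATP luminescence (CellTiter-Glo), 30 min RT development.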

[13] = qHTS assay for cell viability of the p53RE-bla HCT-116 cell line (AID 743292; active = well fitted curve in the direction sought with a large enough effect; an effect the other way counts as inactive or inconclusive; note: % is set by controls: 0 for no effect and ±100 for the full control effect; nearly all actives have a fitted effect of over 55% in size)
Summary of the method: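 Viability of compound-treated p53RE-bla HCT-116 cells is taken from ATP-dependent luciferase luminescence. Treatment lasts 16 h at 37 C after a 5 h settling period; detection follows 30 min at room temperature.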

[14] = target: Nuclear receptor subfamily 1 group I member 2 (Rattus norvegicus) (UniProt Q9R1A7); assay: qHTS assay for small molecule activators of the rat pregnane X receptor (rPXR) signaling pathway (AID 651751; call rule not given here; note: 0% is about no effect); conditions: rPXR reporter cells, luciferase (One-Glo), 24 h
Chain of Nuclear receptor subfamily 1 group I member 2 (Rattus norvegicus) (Q9R1A7 whole entry, looked up): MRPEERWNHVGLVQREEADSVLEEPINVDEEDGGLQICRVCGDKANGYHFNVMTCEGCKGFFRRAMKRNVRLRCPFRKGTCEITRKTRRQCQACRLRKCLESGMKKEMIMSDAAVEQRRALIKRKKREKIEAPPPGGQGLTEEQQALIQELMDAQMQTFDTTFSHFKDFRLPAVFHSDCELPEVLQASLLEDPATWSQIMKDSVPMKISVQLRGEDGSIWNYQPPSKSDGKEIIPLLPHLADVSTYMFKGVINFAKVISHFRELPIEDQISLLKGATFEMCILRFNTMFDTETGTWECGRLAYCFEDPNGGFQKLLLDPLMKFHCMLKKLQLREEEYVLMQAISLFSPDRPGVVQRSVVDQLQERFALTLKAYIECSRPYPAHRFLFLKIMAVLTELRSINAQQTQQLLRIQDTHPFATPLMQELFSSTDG

[15] = qHTS assay for small molecule activators of the human pregnane X receptor (PXR) signaling pathway (AID 720659; call rule not given here; note: 0% is about no effect)
[16] = target: Glucocorticoid receptor (Homo sapiens) (UniProt P04150); assay: qHTS assay for small molecule agonists of glucocorticoid receptor signaling (AID 588532; active = well fitted curve in the direction sought with a large enough effect in the signal ratio, with a control signal flat; the % refers to the signal ratio;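 note: 100% = dexamethasone at 0.1 µM and 0% = DMSO only wells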); conditions: HeLa MMTV-bla, beta-lactamase ratio, agonist, 18 h; stronger effect = higher value; percent of dexamethasone control, DMSO zero
Summary of the method: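 Cells were plated and rested 3-5 h at 37 C, compounds were added in titration and incubated 18 h, then CCF4 substrate was loaded for 2 h at RT before reading blue/green fluorescence. EC50 came from Hill-equation fitting.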

[17] = target: Vitamin D3 receptor (Homo sapiens) (UniProt P11473); assay: qHTS assay for small molecule antagonists of vitamin D receptor signaling (AID 588541);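 note: receptor activated by calcitriol during compound treatment; series mostly up to about 77 µM; % is set by controls: 0 for no effect and ±100 for the full control effect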
Chain of Vitamin D3 receptor (Homo sapiens) (P11473 whole entry, looked up): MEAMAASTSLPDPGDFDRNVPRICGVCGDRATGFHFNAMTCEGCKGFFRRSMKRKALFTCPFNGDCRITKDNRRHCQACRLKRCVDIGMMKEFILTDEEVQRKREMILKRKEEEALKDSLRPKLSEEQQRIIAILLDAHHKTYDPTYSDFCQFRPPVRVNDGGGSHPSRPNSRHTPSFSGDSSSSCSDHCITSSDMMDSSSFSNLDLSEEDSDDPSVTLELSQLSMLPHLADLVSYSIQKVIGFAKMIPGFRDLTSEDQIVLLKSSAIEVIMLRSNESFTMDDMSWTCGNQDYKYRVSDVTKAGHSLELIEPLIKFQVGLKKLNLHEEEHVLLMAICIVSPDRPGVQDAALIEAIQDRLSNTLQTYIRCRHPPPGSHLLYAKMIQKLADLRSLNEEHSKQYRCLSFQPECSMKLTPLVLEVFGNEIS
Summary of the method: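 VDR-UAS-bla HEK293T cells in 2% charcoal-stripped FBS were stimulated with 1-alpha,25-dihydroxyvitamin D3 (3 nM final) plus compound for 16 h at 37 C. The beta-lactamase CCF4 readout was normalized to 50 nM agonist and DMSO, and Hill fits gave IC50.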

[18] = target: Vitamin D3 receptor (Homo sapiens) (UniProt P11473); assay: qHTS assay for small molecule agonists of vitamin D receptor signaling (AID 588543);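 note: 0% = DMSO basal and 100% = reference agonist control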
Summary of the method: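 β-lactamase reporter, VDR-UAS-bla HEK293T, agonist mode. Cells plated 5 h at 37 °C, compound titration 16 h at 37 °C, CCF4 dye 2 h RT, ratio 460/530 nm. Hill fit → EC50, efficacy vs 50 nM 1α,25-(OH)2D3.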

[19] = qHTS assay for small molecule agonists of the antioxidant response element (ARE) signaling pathway measured by Nrf2-dependant transcriptional activity (AID 720636; active = well fitted curve in the direction sought with a large enough effect in the repeat runs; an effect the other way counts as inactive or inconclusive; note: % of control where 0% means no effect)
Summary of the method: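 Quantitative HTS format in HepG2 cells stably expressing an ARE-luciferase reporter; 16 hr compound treatment at 37 C, luciferase signal detected with ONE-Glo.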

[20] = qHTS assay for small molecule agonists of the antioxidant response element (ARE) signaling pathway measured by Nrf2-dependant transcriptional activity - cell viability counter screen (AID 720653; active = well fitted curve in the direction sought with a large enough effect in the repeat runs; an effect the other way counts as inactive or inconclusive; note: % is set by controls: 0 for no effect and ±100 for the full control effect); conditions: ARE-bla HepG2 viability, CellTiter-Glo ATP luminescence, 16 h; max response: stronger effect = lower value
Summary of the method: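 ARE-bla HepG2 cells treated with compounds for 16 h at 37C; this counter screen measures viability as intracellular ATP by CellTiter-Glo luminescence after 30 min at room temperature.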

Chain of Estrogen receptor (Homo sapiens) (P03372 whole entry, looked up): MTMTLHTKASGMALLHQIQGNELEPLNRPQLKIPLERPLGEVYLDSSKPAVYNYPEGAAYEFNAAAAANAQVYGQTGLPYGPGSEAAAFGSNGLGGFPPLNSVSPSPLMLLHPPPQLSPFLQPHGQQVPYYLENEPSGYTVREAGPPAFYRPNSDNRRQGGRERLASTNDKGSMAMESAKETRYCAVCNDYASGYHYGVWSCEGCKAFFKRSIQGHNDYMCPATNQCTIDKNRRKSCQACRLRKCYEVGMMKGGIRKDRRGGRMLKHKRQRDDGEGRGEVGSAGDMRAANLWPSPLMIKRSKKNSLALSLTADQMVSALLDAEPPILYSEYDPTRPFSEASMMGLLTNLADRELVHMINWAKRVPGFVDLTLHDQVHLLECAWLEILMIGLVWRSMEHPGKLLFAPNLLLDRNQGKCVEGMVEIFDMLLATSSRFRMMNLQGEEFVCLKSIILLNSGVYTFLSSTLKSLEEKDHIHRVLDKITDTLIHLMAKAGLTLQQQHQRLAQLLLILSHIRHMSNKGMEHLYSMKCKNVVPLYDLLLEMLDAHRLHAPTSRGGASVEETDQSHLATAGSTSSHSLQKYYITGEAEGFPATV

CCCCCCCCCCCCCCCCCC#N
-14.7%: max response [4]
inactive: Potency [1] | Potency [2] | outcome [3] | Potency [5] | Potency [6] | max response [8] -4.3% | activation [9] -1.03% | activation [10] 2.76% | max response [11] 3.6% | max response [12] -12.8% | Potency [13] | max response [14] 2.15% | outcome [15]
-8.8%: max response [7]

CC/C=C/CCCCCCCCCCOC(C)=O
-22.5%: max response [4]
inactive: Potency [1] | activation [16] 2.34% | Potency [2] | outcome [3] | Potency [17] | outcome [18] | Potency [5] | Potency [6] | activation [10] -0.59% | max response [11] -1.44% | Potency [19] | max response [20] -0.636% | max response [12] -7.88% | Potency [13] | max response [14] 3.81% | outcome [15]

CC(C)(C)c1cc(C(C)(C)C)c(O)c(C(C)(C)C)c1
active: Potency [5] 794 nM
-17.5%: max response [4]
inactive: Potency [1] | activation [16] 22.2% | Potency [2] | Potency [6] | activation [10] -0.208% | max response [11] 7.66% | Potency [19] | max response [20] 8.43% | max response [12] -4.45% | Potency [13] | max response [14] -4.2% | outcome [15]

C=CC(=O)OCC(C)OCC(C)OCC(C)OC(=O)C=C (stereo not drawn)
inactive: Potency [1] | activation [16] -17.2% | Potency [2] | Potency [17] | outcome [18] | Potency [5] | Potency [6] | max response [8] 10.6% | activation [10] -0.0895% | max response [11] -2.39% | Potency [19] | max response [20] -8.01% | max response [12] -1.74% | Potency [13] | max response [14] -2.64% | outcome [15]
-20.7%: max response [7]
-8.39%: max response [4]

CCCCCCCCCCCCCCCC
inactive: Potency [1] | Potency [2] | outcome [3] | Potency [5] | Potency [6] | max response [8] -1.47% | activation [10] 0.0152% | max response [11] 0.236% | Potency [19] | max response [20] -4.36% | Potency [13] | max response [14] 1.98% | outcome [15]
-21.5%: max response [7]
0.581%: max response [4]

CC(C)c1ccc(C(C)C)cc1
inactive: Potency [1] | activation [16] 1.07% | Potency [2] | outcome [3] | Potency [17] | outcome [18] | Potency [5] | Potency [6] | max response [8] 9.54% | activation [10] 0.903% | Potency [19] | max response [20] 2.58% | max response [12] 4.22% | Potency [13] | max response [14] -0.628% | outcome [15]
-15.9%: max response [7]
-15.2%: max response [4]

CCCCCCCC(=O)OC
14.7%: max response [4]
-15%: max response [7]
inactive: Potency [1] | outcome [3] | Potency [17] | outcome [18] | Potency [5] | Potency [6] | max response [8] -8.88% | activation [9] -1.19% | activation [10] -2.72% | max response [11] -3.16% | max response [20] 0.0694% | max response [12] -6.4% | Potency [13] | max response [14] 2.14% | outcome [15]

CCCC/C=C/CCCCO
-14.6%: max response [4]
-7.43%: max response [7]
inactive: Potency [1] | activation [16] -4.1% | Potency [2] | outcome [3] | outcome [18] | Potency [5] | max response [8] -16.5% | activation [10] -0.731% | max response [11] -1.7% | Potency [19] | max response [12] -11.8% | Potency [13] | max response [14] -2.13% | outcome [15]

C=C[Si](OCCOC)(OCCOC)OCCOC
-7.07%: max response [4]
-8.04%: max response [7]
inactive: Potency [1] | activation [16] -9.96% | Potency [2] | outcome [3] | Potency [17] | Potency [5] | max response [8] 2.22% | activation [10] 0.581% | max response [11] -0.929% | max response [12] -9.27% | Potency [13] | max response [14] 1.26% | outcome [15]

C=C(C)C(=O)OCCCCCCCCCCCC
inactive: Potency [1] | activation [16] -1.63% | Potency [2] | outcome [3] | Potency [17] | Potency [5] | Potency [6] | max response [8] 6.49% | activation [9] -0.811% | activation [10] 1.15% | max response [11] -1.38% | Potency [19] | max response [20] 11.2% | Potency [13] | max response [14] 1.96% | outcome [15]
-11.6%: max response [4]
-6.86%: max response [7]

c1ccc(OCCOc2ccccc2)cc1
inactive: Potency [1] | activation [16] -7.01% | Potency [2] | outcome [3] | Potency [17] | outcome [18] | Potency [6] | max response [8] -10.1% | activation [9] -1.28% | activation [10] 8.39% | max response [11] 0.31% | max response [20] -8.94% | max response [12] -4.78% | Potency [13]
-12.8%: max response [7]

Cc1c(Cl)cccc1Cl
-9.08%: max response [4]
-1.12%: max response [7]
inactive: Potency [1] | activation [16] -6.09% | Potency [2] | Potency [17] | outcome [18] | Potency [5] | max response [8] -5.5% | activation [9] -1.64% | max response [11] -1.42% | Potency [19] | max response [20] -14.1% | max response [12] -7.06% | Potency [13] | max response [14] -2.7% | outcome [15]

Fc1ccc(Br)cc1
inactive: Potency [1] | activation [16] 9.16% | Potency [2] | Potency [17] | outcome [18] | Potency [5] | Potency [6] | max response [8] 4.33% | activation [9] 1.17% | activation [10] 2.85% | max response [11] -2.75% | Potency [19] | max response [12] -0.046% | Potency [13] | max response [14] -1.72% | outcome [15]
-8.4%: max response [7]
4.76%: max response [4]
